Calls of active or inactive are those of the source. Rule for the calls: active = hit-call score of the fitted dose curve at least 0.9, where 1 is the maximum; inactive = score below 0.9.

Read-out in the first test: TIMP metallopeptidase inhibitor 2 (TIMP2), TIMP2 (gene 7077)
Briefly: BSK_hDFCGF_TIMP2: BioMAP Diversity Plus: hDFCGF Assay for TIMP metallopeptidase inhibitor 2 (TIMP2) Biomarker Activity (AID 2284289). As to conditions: primary human foreskin fibroblasts. The procedure, abridged:
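Primary human foreskin fibroblasts in the hDFCGF system, dosed for 24 h; TIMP-2 level measured by ELISA, fitted in the positive direction against DMSO; cytotoxicity checked in parallel by sulforhodamine B total protein staining.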
With `OCCCCO`, the result was inactive.
As for `CCCCOC(=O)COC(=O)c1ccccc1C(=O)OCCCC`, the result was inactive.
The same measure, in the same setting: as for `O=C(Cc1ccccc1)OCCc1ccccc1`, the entry is “inactive”.

Read-out in the next test: Thrombomodulin, THBD (gene 7056)
Nature of the test: BSK_LPS_Thrombomodulin: BioMAP Diversity Plus: LPS Assay for Thrombomodulin Biomarker Activity (AID 2284296).
Details: not given
Summed up:
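Thrombomodulin on the surface of LPS-activated endothelial/PBMC co-cultures was quantified by ELISA at 24 hours post-dosing, with DMSO as baseline. Parallel SRB total-protein staining flagged overt cytotoxicity.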
In the case of `OCCCCO`, the outcome was inactive.
Regarding `CCCCOC(=O)COC(=O)c1ccccc1C(=O)OCCCC`, the outcome is “inactive [primary human HUVEC with PBMC]”.
Same read-out and setting: with `O=C(Cc1ccccc1)OCCc1ccccc1` the entry was “inactive”.

The record behind these values is PubChem BioAssay (EPA / NIEHS).
